Several values for one entry are separate records, joined by “and”; a condition that tells them apart may be missing. Equal entries are not always repeated. The panel holds about 83,000 compounds, 20% with a hit somewhere; the sample as a whole holds those more often.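 Single-dose data. Exposure time 48 hours. Values below 10 considered active.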 Activity calls are given as the source filed them.
Tests used:
Experiment in all cases: NCI-60 one-dose screen, 48 h (100 = growth as untreated, 0 = no growth, -100 = all killed)
Conditions in all cases: 10 µM unless noted
[1] = test system: NCI-H23 lung
[2] = test system: NCI-H226 lung
[3] = test system: NCI-H322M lung
[4] = test system: HOP-62 NSCLC
[5] = test system: NCI-H460 lung
[6] = test system: HOP-92 NSCLC
[7] = test system: NCI-H522 lung
[8] = test system: A549/ATCC NSCLC
[9] = test system: 786-0 renal
[10] = test system: COLO 205 colon
[11] = test system: DU-145 prostate
[12] = test system: K-562 leukemia
[13] = test system: MALME-3M melanoma
[14] = test system: MDA-MB-231 breast
[15] = test system: RXF 393 renal
[16] = test system: SF-268 CNS
[17] = test system: SF-295 CNS
[18] = test system: SF-539 CNS
[19] = test system: UACC-257 melanoma
[20] = test system: M14 melanoma

Structure (SMILES) | growth [1] | growth [2] | growth [3] | growth [4] | growth [5] | growth [6] | growth [7] | growth [8] | growth [9] | growth [10] | growth [11] | growth [12] | growth [13] | growth [14] | growth [15] | growth [16] | growth [17] | growth [18] | growth [19] | growth [20]
O=C1OC2(c3ccccc31)c1ccc(O)c(O)c1Oc1c2ccc(O)c1O | 105% (inactive) and 102% (inactive) | 90.5% (inactive) and 121% (inactive) | 109% (inactive) and 130% (inactive) | 114% (inactive) and 101% (inactive) | 114% (inactive) and 109% (inactive) | 61.9% (inactive) and 120% (inactive) | 89.8% (inactive) and 84.1% (inactive) | 105% (inactive) | 109% (inactive) and 117% (inactive) | 115% (inactive) and 117% (inactive) | 116% (inactive) and 119% (inactive) | 115% (inactive) and 92.6% (inactive) | 126% (inactive) and 114% (inactive) | 110% (inactive) and 108% (inactive) | 102% (inactive) and 120% (inactive) | 108% (inactive) and 114% (inactive) | 110% (inactive) and 130% (inactive) | 108% (inactive) and 125% (inactive) | 106% (inactive) | 113% (inactive)
O=C(CN1CCN(c2cc3c(cc2F)c(=O)c(C(=O)O)cn3C2CC2)CC1)Nc1ccc(Cl)cc1 | 94.5% (inactive) and 87.5% (inactive) | 80.1% (inactive) and 96.7% (inactive) | 53.8% (inactive) and 56% (inactive) | 71.7% (inactive) and 100% (inactive) | 88% (inactive) and 90.1% (inactive) | 78.9% (inactive) and 87.2% (inactive) | -13.7% (active) and 83.5% (inactive) | 69.2% (inactive) and 86.8% (inactive) | 70.1% (inactive) and 83.8% (inactive) | 99.9% (inactive) and 109% (inactive) | 99.1% (inactive) and 103% (inactive) | 68.1% (inactive) and 67.9% (inactive) | 91.8% (inactive) and 91.1% (inactive) | 60.2% (inactive) and 70.1% (inactive) | 74.7% (inactive) and 84.3% (inactive) | 91.2% (inactive) and 92.5% (inactive) | 87.9% (inactive) and 96.6% (inactive) | 86.9% (inactive) and 85.6% (inactive) | 57% (inactive) and 88.4% (inactive) | 81.8% (inactive) and 92% (inactive)
Cc1cc(-c2ccc(NS(=O)(=O)c3ccccc3)c(C)c2)ccc1NS(=O)(=O)c1ccccc1 | 85% (inactive) and 97.8% (inactive) | 82.2% (inactive) and 92.1% (inactive) | 92.7% (inactive) and 121% (inactive) | 94.2% (inactive) and 111% (inactive) | 78% (inactive) and 87.6% (inactive) | 83.3% (inactive) and 88% (inactive) | 52.8% (inactive) and 64.8% (inactive) | 67% (inactive) and 80.5% (inactive) | 96.8% (inactive) and 107% (inactive) | 91.9% (inactive) and 121% (inactive) | 93.8% (inactive) and 94.7% (inactive) | 62.7% (inactive) and 65.9% (inactive) | 79.6% (inactive) and 120% (inactive) | 70.1% (inactive) and 74.5% (inactive) | 70.1% (inactive) and 119% (inactive) | 91.5% (inactive) and 106% (inactive) | 58.1% (inactive) and 99.4% (inactive) | 108% (inactive) and 95.9% (inactive) | 93.6% (inactive) and 110% (inactive) | 87.4% (inactive) and 99% (inactive)
O=[N+]([O-])c1ccc(N/N=C\c2cc(Br)ccc2O)nc1 | 20.7% (inactive) and 14.2% (inactive) | 91.4% (inactive) and 55.4% (inactive) | 24.2% (inactive) and 8.6% (active) | 12.2% (inactive) and 34.9% (inactive) | 2.22% (active) and 0.392% (active) | 37.9% (inactive) | 6.57% (active) and 7.63% (active) | 21.4% (inactive) | 25.6% (inactive) and 35% (inactive) | 22.9% (inactive) and 43.4% (inactive) | 31.8% (inactive) and 24.4% (inactive) | 20.6% (inactive) and -3.71% (active) | 16.6% (inactive) | 11% (inactive) and 24.3% (inactive) | 44.2% (inactive) and 48.2% (inactive) | 22.3% (inactive) and 19.7% (inactive) | 6.95% (active) and 7.63% (active) | 8.15% (active) and 9.56% (active) | 9.18% (active) and -3.76% (active) | 2.25% (active) and 13.7% (inactive)
CN(C)c1ccc(/C=C(\C#N)c2ccccc2)cc1 | 29.3% (inactive) and 36.4% (inactive) and 44.1% (inactive) | 92.4% (inactive) and 60.5% (inactive) and 73% (inactive) | 64% (inactive) and 57.1% (inactive) and 47.6% (inactive) | 48.3% (inactive) and 31.4% (inactive) and 36.6% (inactive) | 11.2% (inactive) and 20.8% (inactive) and 12.2% (inactive) | 53.9% (inactive) and 39.5% (inactive) and 14% (inactive) | -50% (active) and 2.73% (active) and 5.2% (active) | 24.3% (inactive) and 31.2% (inactive) and 24.9% (inactive) | 44.7% (inactive) and 42.3% (inactive) and 45.6% (inactive) | -2% (active) and -7.08% (active) | 15.7% (inactive) and 38.1% (inactive) | 11.3% (inactive) and 14% (inactive) and 23.9% (inactive) | 53.7% (inactive) and 51.2% (inactive) and 57.3% (inactive) | 55.7% (inactive) and 50.3% (inactive) and 48.9% (inactive) | -6.38% (active) and -3.64% (active) | 43.5% (inactive) and 61.1% (inactive) and 56% (inactive) | -18.9% (active) and 23.5% (inactive) and 17% (inactive) | -2.9% (active) and -3.11% (active) and -13.1% (active) | 20.1% (inactive) and 66.6% (inactive) and 56.6% (inactive) | 19.1% (inactive) and 30.2% (inactive) and 24% (inactive)
COC(=O)c1nc(N)nc(C(=O)OC)c1C(=O)c1ccc(OC)cc1 | 98.5% (inactive) and 58% (inactive) | 101% (inactive) and 74.8% (inactive) | 105% (inactive) and 88.1% (inactive) | 115% (inactive) and 62.3% (inactive) | 121% (inactive) and 55% (inactive) | 106% (inactive) and 63.4% (inactive) | 100% (inactive) and 55.7% (inactive) | 102% (inactive) and 53.6% (inactive) | 124% (inactive) and 72.4% (inactive) | 109% (inactive) and 75.8% (inactive) | 97.2% (inactive) and 48.2% (inactive) | 102% (inactive) and 52% (inactive) | 100% (inactive) and 50.4% (inactive) | 107% (inactive) and 53.8% (inactive) | 103% (inactive) and 9.98% (active) | 97.9% (inactive) and 92.8% (inactive) | 108% (inactive) and 102% (inactive) | 97.4% (inactive) and 59.8% (inactive) | 100% (inactive) and 86.7% (inactive) | 108% (inactive) and 48.5% (inactive)
CCOc1ccc2cc(-c3nn(CC4CCN(C)CC4)c4ncnc(N)c34)ccc2c1 | 74.2% (inactive) and 63.5% (inactive) | 83.6% (inactive) and 67.7% (inactive) | 92.7% (inactive) and 87.4% (inactive) | 83.8% (inactive) and 77.2% (inactive) | 96.1% (inactive) and 69.6% (inactive) | 69.1% (inactive) and 48.8% (inactive) | 87% (inactive) and 42.3% (inactive) | 78.3% (inactive) and 60.1% (inactive) | 80.1% (inactive) and 55.8% (inactive) | 89.7% (inactive) and 39.6% (inactive) | 102% (inactive) and 69.9% (inactive) | 87.5% (inactive) and 2.73% (active) | 69.7% (inactive) and -46.1% (active) | 85% (inactive) and 11.1% (inactive) | 46.8% (inactive) and -5.36% (active) | 90% (inactive) and 48.6% (inactive) | 96.9% (inactive) and 50.4% (inactive) | 84.4% (inactive) and 16.7% (inactive) | -67.9% (active) | 98.4% (inactive) and -77.3% (active)

Reference: PubChem BioAssay (NCI)
